# In PubChem BioAssay (NCI):
# About 83,000 compounds went through this panel and 20% of them were active in at least one assay; those are over-represented in the sample as a whole.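 Testing used 96-well plates and a 48-hour single-concentration exposure. Example: -40 means 40% of the starting cells died.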 Unmarked numbers belong to inactive results. Activity calls are given as the source filed them. Rule for the calls: active = growth percent below 10; inactive = the rest.
# Columns and labels:
# Experiment in all cases: NCI-60 one-dose screen, 48 h (100 = growth as untreated, 0 = no growth, -100 = all killed)
# Settings in all cases: 10 µM unless noted
# [1] = tested on: HCT-15 colon
# [2] = tested on: HT29 colon
# [3] = tested on: SNB-75 CNS
# [4] = tested on: SNB-19 CNS
# [5] = tested on: U251 CNS
# [6] = tested on: PC-3 prostate
# [7] = tested on: SK-MEL-5 melanoma
# [8] = tested on: UACC-62 melanoma
# [9] = tested on: SK-MEL-28 melanoma
# [10] = tested on: SK-MEL-2 melanoma
# [11] = tested on: EKVX NSCLC
# [12] = tested on: SN12C renal
# [13] = tested on: UO-31 renal
# [14] = tested on: TK-10 renal
# [15] = tested on: ACHN renal
# [16] = tested on: CAKI-1 renal
# [17] = tested on: CCRF-CEM leukemia
# [18] = tested on: MOLT-4 leukemia
# [19] = tested on: LOX IMVI melanoma
# [20] = tested on: A498 renal
SMILES,growth [1],growth [2],growth [3],growth [4] [%],growth [5],growth [6] [%],growth [7],growth [8] [%],growth [9] [%],growth [10] [%],growth [11] [%],growth [12],growth [13],growth [14],growth [15] [%],growth [16] [%],growth [17],growth [18],growth [19],growth [20] [%]
Cc1cc(Nc2cccc(C(F)(F)F)c2)n2c(nc3ccccc32)c1C#N,12.2%,13.2%,59.4%,40.7,11.6%,21.8,4.24% (active),37.9,54.8,28.7,31.5,25.4%,28.3%,58.3%,46.9,38.7,55.8%,56.6%,–,–
Cc1ccc(C2C3CC4CCCCC4N3[C@@]3(C(=O)Nc4cc(Cl)ccc43)C2C(=O)c2nc3ccccc3[nH]2)cc1 (some centres undefined),21.5%,19.5%,45.1%,49.7,38%,25.3,45%,54.7,66.2,59.7,27.3,44.8%,19.8%,39.6%,40.5,16.5,27.8%,2.61% (active),–,–
O=C(Nc1ccc2cc3ccc(NC(=O)NC4CCCCC4)cc3nc2c1)NC1CCCCC1,111%,82.7%,58.6%,78.9,56.2%,83.7,107%,87.8,79,97.3,95.1,88.2%,89.1%,100%,–,93.3,25.1%,9.49% (active),63%,–
Cc1[nH]n(-c2cccc(Cl)c2)c(=O)c1/C=C1\C=Nc2ccc(Br)cc21,59.2%,11.1%,-13.5% (active),78.1,7.54% (active),31.2,60.4%,37.4,71.2,73.4,41.1,3.46% (active),-9.91% (active),-51.3% (active),–,22.4,6.42% (active),26.9%,4.2% (active),–
CN(C)c1ccc(-c2c(C#N)c(N)n3nc(N)c(C#N)c3c2C#N)cc1,81.8%,83.5%,88.5%,95.4,90.1%,76.6,71.1%,113,96.3,88.3,76.5,72.3%,75.5%,82.4%,–,–,94%,90%,8.51% (active),106
NC(=O)CN1CCN(c2ccccc2Cl)CC1,107%,101%,119%,118,111%,105,110%,113,110,92.4,108,109%,82.7%,116%,103,96.4,115%,111%,–,–
CS(=O)(=O)c1ccc(-c2cc(-c3nnc(SCC(=O)Nc4ccc(C(=O)/C=C/c5ccc(Cl)cc5)cc4)n3-c3ccccc3)c3ccccc3n2)cc1,96.4%,106%,72.3%,85.2,90.9%,89.1,95.7%,80.2,103,107,94,91.3%,72.5%,99.3%,97.6,86.2,99.6%,90.5%,–,–
Fc1ccc(C2CC(c3cccc(Nc4ccncc4)c3)=NN2c2cc(Cl)cc(Cl)c2)cc1 (centres undefined),-42.3% (active),-21.5% (active),72.2%,82.3,-29.5% (active),26,84.7%,98.7,20.2,105,80,72%,47.6%,74.8%,43.3,31.1,0.277% (active),1.57% (active),–,94.5
CCOC(=O)c1ccc(Nc2ccnc(SCC(=O)c3ccc(C#N)cc3)n2)cc1,75.8%,76.2%,102%,89.9,84.8%,39.6,37.5%,39.3,80.8,71.1,73.4,73.8%,48%,90.4%,80,57.1,17.5%,16.3%,–,50.2
COc1c(Cl)cc(Cl)c2ccc(C=C3C(=O)N(C)C(=O)N(C)C3=O)nc12,103%,105%,98.6%,92,110%,99.4,101%,102,109,107,101,99.3%,96%,102%,106,95.3,99.8%,99.5%,–,96.8
COc1ccc(C(=O)c2cc3c(N)c(C(=O)Nc4ccc(Cl)cc4)sc3nc2C)cc1,55.9%,54.2%,4.28% (active),67,61.7%,78.7,85.2%,78.6,82.6,68.5,86.1,89.9%,79%,82%,74.7,66.3,73.9%,82.6%,–,59.9
CC(=O)O[C@]1(C(C)=O)CC[C@H]2[C@@H]3C=C(Cl)C4=CC(=O)CC[C@]4(C)[C@H]3CC[C@@]21C,102%,101%,117%,98,106%,96.1,109%,90.6,119,98.6,107,97.7%,93.8%,113%,–,94.6,95.3%,84.9%,115%,–
COc1cc2c(cc1[N+](=O)[O-])-c1ccc([N+](=O)[O-])cc1/C2=N/NC(N)=S,72.3%,48.7%,48.7%,58.8,47.1%,58,63.1%,36.4,95.4,87.8,68.5,67.1%,29.6%,77.4%,37.4,64.1,56.6%,60.1%,–,–
CC(C)CCSc1nc(NNC(N)=O)c(C#N)c(-c2ccccc2)n1,98.7%,115%,97.6%,99.2,109%,98.7,104%,98.1,104,107,99.9,95%,85.1%,105%,97,93.7,100%,110%,–,105
Cc1ccc2[nH]c(=S)n(-c3ccc(S(=O)(=O)Nc4ccc(Cl)nn4)cc3)c(=O)c2c1,101%,103%,97.8%,97.5,100%,103,101%,98.5,108,106,97.8,96.9%,85.2%,100%,104,90.6,100%,100%,–,92.1
CC1NC(=S)NC(=O)/C1=C/c1cc(=O)oc2c1ccc1ccccc12 (centres undefined),103%,87.7%,73.3%,103,94.9%,72.8,97.1%,99.1,115,91,88.7,95.6%,73.6%,123%,–,–,81%,88.6%,89.2%,101
